CCT modulator = modulators of cytosolic chaperonin (CCT/TRiC) activity. AID 651819. purified chaperonin ATPase assay, HTRF ADP detection, 30 min. activity change, % (no concentration beside the values), hits read low. 0.3% of 360,000 active; in the data active = activity change below about -30%; also: % is scaled to controls: 0 for no effect and ±100 for the full control effect
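First, chaperonin was dispensed at 40 nM or 20 nM final depending on batch activity. Next, compounds were pinned at 76 uM and ATP added at 10 uM. After 30 min at 37 °C, ADP detection reagents ran 30 min at ambient temperature.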
TDP43 rescue = TDP-43 toxicity inhibition in yeast; Potency, µM (doses to about 46.1 µM), inactives show at the highest dose growth rescue (activation), hits mostly activators; TDP-43 expressing yeast growth rescue, BacTiter-Glo, 24 h; AID 652104; 1.8% of 410,000 active; also: potency is read from the fitted curve at half-maximal effect; % of control where 0% means no effect; nearly all actives have a fitted effect of over 50% in size
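Readout is BacTiter-Glo luminescence of cell growth, so inhibitors register as activators. TDP-43-expressing yeast at OD600=0.02 in galactose medium, after raffinose pregrowth to mid-log, were incubated with compound for 24 hr at 30 deg C.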
FUS suppressor = suppressors of FUS proteinopathy in yeast; 0.24% of 390,000 active; S. cerevisiae FUS-expressing, growth rescue, OD600, 24 h; Potency, µM (highest dose often 76.6 µM), hits mostly activators;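 also: potency is read from the fitted curve at half-maximal effect; plate controls were DMSO vehicle for no effect and reference control for full effect; nearly all actives have a fitted effect of over 55% in size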
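Quantitative HTS measuring growth restoration of FUS-toxic yeast. Galactose-induced cells (OD 0.005) were exposed 24hr at 30C to compounds at several concentrations, then absorbance at 600 nm was recorded.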
Abeta yeast res = restores growth of yeast expressing A-beta42 peptide; yeast expressing A-beta42, growth rescue, OD600, 48 h; response scale: 0% DMSO, 100% iron-clioquinol control; Potency, µM (top dose mostly 46.1 µM), most hits filed as activators; 0.063% of 410,000 active; AID 1347071; also: potency is read from the fitted curve at half-maximal effect; nearly all actives have a fitted effect of over 55% in size
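Yeast A-beta toxicity model in growth medium with pinned compounds, 48 h at 30 C; growth read as absorbance at 600 nm. Normalized to FeCl3/clioquinol equimolar mix (positive) and DMSO (negative).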
MmCpn inh = inhibitors of Methanococcus maripaludis chaperonin TRiC (MmCpn); Potency, µM (titrated, usually from 76.9 µM), for the others: at the top dose activity, negative = inhibition, most hits filed as inhibitors; 0.031% of 330,000 active; purified Mm-Cpn ATPase, ADP Transcreener TR-FRET; also: potency is read from the fitted curve at half-maximal effect; % is scaled to controls: 0 for no effect and ±100 for the full control effect; nearly all actives have a fitted effect of over 80% in size
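Purified archaeal Mm-CPN (25nM final) preincubated 10 min at 37degC with compound, then 10uM ATP for 30 min at 37degC; ADP measured by HTRF Transcreener TR-FRET; buffer 30 mM TRIS pH 7.4, 100mM KCl, 5mM MgCl2, 1mM DTT.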
aSyn yeast inh = inhibitors of alpha-synuclein toxicity in yeast; Potency, µM (titrated, usually from 46.1 µM), for inactives: at the highest dose growth rescue (activation), actives largely listed as activators; AID 652106; Yeast expressing alpha-synuclein, growth rescue, BacTiter-Glo, 24 h; 0.14% of 370,000 active; also: potency is read from the fitted curve at half-maximal effect; % of control where 0% means no effect; nearly all actives have a fitted effect of over 65% in size
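Rescue of yeast growth: cells expressing toxic alpha-synuclein, induced in galactose at OD600 0.02, incubated with compound 24 h at 30 C. ATP luminescence quantified growth; inhibitors of toxicity appear as activators.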
* = called active by the depositor; i = inactive; ? = inconclusive; / = no result given; [ ] = remark or other dose. Hits are enriched below; roughly 2.3% of the tested compounds scored in any of these assays. Unless noted, calls follow the shape of the dose curve; as a rule, active = well fitted curve in the direction sought with a large enough effect; inconclusive = small, poorly fitted or top-dose-only effect, or another doubt; inactive = no such curve, though single readings can be large; an effect the other way counts as inactive or inconclusive.

SMILES	CCT modulator	TDP43 rescue	FUS suppressor	Abeta yeast res	MmCpn inh	aSyn yeast inh
N/C(Cc1ccc(Cl)cc1)=N\OC(=O)c1ccc2ccccc2c1	-4	6.3µM*	i	i	0%	-58%
Cc1cc(C)nc(SC2=CS(=O)(=O)c3ccccc32)n1	-3	26%	i	i	-3%	3%
CC(O)(c1ccc(F)c(F)c1)c1nc(/C=C/c2ccccc2)cs1 (stereo not given)	-3	-78%	i	i	/	-59%
CC(C)C(=O)Nc1nc(-c2ccccc2)ns1	-1	13µM*	i	?	1%	-15%
CCOC(=O)C1CCCN(C(=O)c2sc3nc(-c4ccc(F)cc4)cn3c2C)C1 (stereo not given)	0	8.9µM*	/	i	0%	4%
CCC(=O)N1CCc2cc(Br)c(S(=O)(=O)NC3CCN(Cc4ccccc4)CC3)cc21	/	/	i	/	/	/
Cc1cccc(-c2nnnn2-c2cccc(C)c2)c1	2	?	i	i	-3%	0%
CCCN(CC1CC1)C(=O)CN1C(=O)C2CCCCN2C(=O)c2ccccc21 (stereo not given)	/	/	i	/	/	/
COc1ccc(NC(=O)CCCNS(=O)(=O)c2ccc3[nH]c(=O)oc3c2)cc1OC	/	/	i	/	/	/
COc1cccc(Oc2nc(-c3ccncc3)nc3ccccc23)c1	-1	13µM*	i	i	-16%	30%
CC(=O)N1N=C(c2ccc(Br)cc2)CC1c1ccc(Br)cc1 (stereo not given)	-3	6%	i	i	/	9%
Cc1ccc(NP(=O)(c2ccc(N(C)C)cc2NC(=O)c2cccs2)N2CCOCC2)cc1 (stereo not given)	-1	3%	i	i	-12%	8%
Cc1nc2cc(Cl)c(Cl)cc2n1-c1ccccn1	-1	13µM*	i	i	-1%	-3%
Cc1ccc(C(=O)O/N=C(\N)c2ccccn2)cc1C	3	10µM*	i	i	-9%	-17%
CCOc1ccc(CCNC(=O)c2cc3sccc3n2Cc2cccc(C)c2)cc1OCC	/	/	i	/	/	/
Cc1ccc(C2=CC(c3ccccc3)n3ncnc3N2)c(C)c1 (stereo not given)	1	?	i	?	/	10%
O=c1c2oc3ccccc3c2n(Cc2cccc(Cl)c2)c(=O)n1Cc1ccco1	/	19%	i	i	/	/
Cc1ccc(-c2ccc(=O)[nH]n2)cc1	-1	?	i	i	-16%	0%
Cc1cccc(Cn2c(-c3cccc(Br)c3)nc3ccccc32)c1	/	14µM*	i	i	/	/
Cc1ccccc1-c1nn2c(=O)cc(CN3CCN(S(=O)(=O)c4ccc(Cl)cc4)CC3)nc2s1	/	-10%	i	i	/	/
CCCCc1ccc(CC(=O)NO)cc1	/	/	/	/	/	16µM*
Cc1ccc(Nc2cc(C)c(C#N)c3nc4ccccc4n23)c(C)c1	/	?	i	i	/	/
O=C(COC(=O)c1ccc(Sc2ncn[nH]2)c([N+](=O)[O-])c1)Nc1cccc(Cl)c1F	/	/	i	/	/	/
O=c1sc2ccccc2n1CCOc1ccccc1	0	11µM*	i	i	1%	0%
Cc1cccc(OCCSc2nnc(-c3ccoc3C)n2C)c1	-1	18µM*	i	i	0%	4%
SMILES	CCT modulator	TDP43 rescue	FUS suppressor	Abeta yeast res	MmCpn inh	aSyn yeast inh
Cc1cccc(N2CCN(S(=O)(=O)c3cccc4nonc34)CC2)c1C	-15	28µM*	/	i	1%	3%
Cn1cc(/C=N/NC(N)=S)c2ccccc21	-2	-7%[1.82 µM]	i	i	-1%	8%
O=[N+]([O-])c1ccc(/C=N/N=C/c2ccc([N+](=O)[O-])o2)o1	-3	?	i	i	-2%	9%
O=C(NCc1nc2ccccc2[nH]1)C1=C[C@@H](c2ccc(C(F)(F)F)cc2)C[C@@H](OCc2ccc(CO)cc2)O1	-1	3%	32µM*	i	/	-3%
Cc1cc(C)c2c(CC(=O)NN(C)C)coc2c1	-1	-18%	i	i	-1%	-6%
COc1ccc(CCNC(=O)c2ccc3c(c2)N(Cc2ccc(F)cc2)C(=O)CS3)cc1OC	/	9%	i	i	/	/
Cc1cc(F)ccc1S(=O)(=O)Nc1ncnc2sc3c(c12)CCC3	-3	20µM*	i	i	5%	9%
Cc1ccn2c(Nc3c(C)cccc3C)c(-c3ccc(Cl)s3)nc2c1	/	25%	i	i	/	/
Cc1ccccc1NC(=S)N(Cc1ccccn1)Cc1ccccc1Cl	-3	?	i	13µM*	3%	4%
Cc1cccc2sc(N3CCN(C(=O)c4ccco4)CC3)nc12	/	11µM*	i	i	/	/
Cc1cc(C)c(S(=O)(=O)NCc2ccc3c(c2)OCO3)c(C)c1	1	18µM*	i	i	-1%	2%
COc1cccc(-c2sc3ccc(OC)cc3c2-c2ccc(OCCN3CCOCC3)cc2)c1	-1	35µM*	?	i	?	-44%
CC1CCCCC1Nc1nc2ccc(Cl)cc2n2cnnc12 (stereo not given)	-1	13µM*	i	i	-4%	10%
C1=C(c2ccccc2)Nc2ncnn2C1c1ccccc1 (stereo not given)	1	20µM*	i	i	/	-3%
O=C(C1CCN(S(=O)(=O)c2ccc3ccccc3c2)CC1)N1CCN(c2ncccn2)CC1	-1	20µM*	i	i	0%	7%
Cc1ccc(O)c(NC(=O)c2cc([N+](=O)[O-])ccc2Cl)c1	1	?	i	i	-1%	16%
CC1CCCN(c2ccc(C(=O)NCc3ccco3)cc2[N+](=O)[O-])C1 (stereo not given)	-2	14µM*	i	i	1%	10%
CN1C(=O)C2C3c4ccccc4C(c4ccccc43)[C@@H]2C1=O (stereo not given in full)	-1	2%	i	i	0%	-2%
CCc1cc(-c2onc(C)c2-c2cscn2)c(O)cc1OC	-1	18µM*	i	i	3%	?
COc1ccc([C@H]2CC(=O)C=C(c3cccc(Cl)c3O)C2)cc1OC	1	18µM*	i	i	0%	5%
Nc1ncnc2c1ncn2[C@@H]1O[C@H](CO)[C@@H](O)[C@H]1O	-1	0%	i	i	0%	-10%
